# In the library only some 12% were active in any assay of this set; here they are far more common.
# HP1b binding inh = HTS for Inhibitors of HP1-beta Chromodomain Interactions with Methylated Histone Tails | Chromobox protein homolog 1 (Homo sapiens), P83916 | AlphaScreen HP1-beta / biotin-H3K9me3 peptide binding | Potency, µM (titrated, usually from 114 µM), for the others: top-dose activity change, negative = inhibition, actives largely listed as inhibitors | 0.56% of 390,000 active; also: nearly all actives have a fitted effect of over 70% in size
#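 Compound inhibition of the preformed complex between 50 nM HP1-beta and 50 nM biotinylated H3K9me3 peptide was read by AlphaScreen. Buffer was PBS pH 7.4 with 0.01% Tween-20. Incubations ran 30 min at room temperature, with 10 ug/mL donor/acceptor beads.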
# PLK1 PBD inh = qHTS for Inhibitors of PLK1-PDB (polo-like kinase 1 - polo-box domain): Primary Screen | Serine/threonine-protein kinase PLK1 (Homo sapiens), P53350 | Plk1 PBD binding of FITC phosphopeptide, fluorescence polarization | Potency, µM, for inactives: max response, negative = inhibition, actives largely listed as inhibitors | 2.8% of 360,000 active | AID 720504, 2013; also: series mostly up to about 57 µM; % is scaled to controls: 0 for no effect and ±100 for the full control effect; nearly all actives have a fitted effect of over 65% in size
# Target sequence (P53350 whole entry, looked up, the tested form may be a part): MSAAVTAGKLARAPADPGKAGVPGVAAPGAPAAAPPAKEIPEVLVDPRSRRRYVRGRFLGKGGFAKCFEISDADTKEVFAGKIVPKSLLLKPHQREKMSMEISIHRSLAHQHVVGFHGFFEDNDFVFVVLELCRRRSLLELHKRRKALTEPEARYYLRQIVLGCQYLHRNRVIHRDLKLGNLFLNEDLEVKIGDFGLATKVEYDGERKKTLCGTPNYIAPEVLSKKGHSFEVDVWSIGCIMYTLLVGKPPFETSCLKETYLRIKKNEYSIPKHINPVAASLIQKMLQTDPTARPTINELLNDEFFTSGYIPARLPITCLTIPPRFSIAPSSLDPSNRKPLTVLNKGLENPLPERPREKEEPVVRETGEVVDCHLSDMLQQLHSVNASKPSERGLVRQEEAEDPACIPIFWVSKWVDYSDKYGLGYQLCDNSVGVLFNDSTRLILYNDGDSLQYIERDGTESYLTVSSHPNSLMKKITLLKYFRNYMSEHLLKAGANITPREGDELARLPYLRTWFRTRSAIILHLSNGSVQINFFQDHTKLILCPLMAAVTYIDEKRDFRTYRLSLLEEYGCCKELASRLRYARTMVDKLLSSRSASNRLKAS
# JMJD2A Tudor inh = qHTS Assay for Inhibitors of JMJD2A-Tudor Domain. Potency, µM (highest dose often 114 µM), for the others: at the highest dose activity change, negative = inhibition, hits mostly inhibitors. Lysine-specific demethylase 4A (Homo sapiens), O75164. AID 504339, 2011. AlphaScreen JMJD2A-Tudor / H3K4me3 peptide binding. 4.4% of 390,000 active; also: % is scaled to controls: 0 for no effect and ±100 for the full control effect; nearly all actives have a fitted effect of over 50% in size
# BAZ2B block = qHTS Assay for Inhibitors of BAZ2B; 4.4% of 360,000 active; Potency, µM (titrated, usually from 114 µM), without a hit: at the highest dose activity change, negative = inhibition, actives largely listed as inhibitors; Bromodomain adjacent to zinc finger domain protein 2B (Homo sapiens), Q9UIF8; AlphaScreen BAZ2B-H3K14Ac peptide displacement; also: % is scaled to controls: 0 for no effect and ±100 for the full control effect; nearly all actives have a fitted effect of over 60% in size
#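 In this displacement format the biotinylated H3(5-23) peptide acetylated at Lys14 serves as ligand at 50 nM, with BAZ2B at 50 nM in PBS pH 7.4 containing 0.01% Tween-20. Donor and acceptor beads are 10 ug/mL final.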
# Sfp PPTase inh = qHTS Assay for Inhibitors of Bacillus subtilis Sfp phosphopantetheinyl transferase (PPTase) | 3.5% of 310,000 active | Biochemical Sfp PPTase activity, qHTS | 4'-phosphopantetheinyl transferase ffp (Bacillus subtilis), Q9F4F7 | AID 1490, 2009 | Potency, µM, inactives show largest response in the series, negative = inhibition, actives largely listed as inhibitors;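 also: the enzyme is Sfp with the accession as filed and its product quenches rhodamine fluorescence; 0% = enzyme reaction without inhibitor and -100% = no enzyme wells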
#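 With Hepes-Na pH 7.6 buffer containing 10 mM MgCl2, Sfp (15 nM) modified BHQ-2-YbbR (12.5 uM) using rhodamine-CoA (5 uM). Two reads 30 minutes apart at 525/598 nm yielded each well's rate.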
# G9a block = qHTS Assay for Inhibitors of Histone Lysine Methyltransferase G9a; G9a H3K9 monomethylation, AlphaScreen, 2 h; 8.8% of 350,000 active; Histone-lysine N-methyltransferase EHMT2 (Homo sapiens), Q96KQ7; Potency, µM (highest dose often 102 µM), for the others: at the top dose activity, negative = inhibition, usual class: inhibitors; also: % is scaled to controls: 0 for no effect and ±100 for the full control effect; nearly all actives have a fitted effect of over 75% in size
#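 Methyltransferase reactions run at room temperature for 2 h (20 nM enzyme, 500 nM biotin-H3K9 peptide, 20 uM SAM) after a 15 min compound preincubation; product detected by AlphaScreen beads and anti-H3K9me1 antibody.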
# * marks the source's active call; other numbers are inactive results; ? = inconclusive; . = not tested or not shown; [ ] = another dose, or the depositor's remark. Calls follow the shape of the dose curve; as a rule, active = well fitted curve in the direction sought with a large enough effect; inconclusive = small, poorly fitted or top-dose-only effect, or another doubt; inactive = no such curve, though single readings can be large; an effect the other way counts as inactive or inconclusive. Potency is read from the fitted curve at half-maximal effect.
SMILES,HP1b binding inh,PLK1 PBD inh,JMJD2A Tudor inh,BAZ2B block,Sfp PPTase inh,G9a block
NNC(=O)c1cc2c(N3CCC(Cc4ccccc4)CC3)ncnc2s1,14%,-15%,-27%,3%,9%,-39%
COc1cccc(OCC(O)CN2CCN(C(c3ccccc3)c3ccccc3)CC2)c1 (stereo unspecified),0%,3%,-35%,.,.,.
COc1cc(-c2cc(C(=O)Nc3ccc(O)cc3)c3ccccc3n2)cc(OC)c1OC,-19%,27µM*,-2%[11.4 µM],-39%,22µM*,14µM*
COc1cc(/C=C2/C(=O)NN(c3ccc(Cl)cc3)C2=O)ccc1OC(=O)c1ccco1,-35%,2.7µM*,?,?,?,?
COc1ccc2c(c1)sc(N)[n+]2Cc1cc(C)cc2cccnc12,2%,1%,-20%,-10%,-3%,50µM*
NC(C(=O)O)c1nn[nH]n1 (stereo unspecified),-15%,.,10µM*,.,-7%,.
Cc1cc(Cl)ccc1OCC(=O)Nc1c(C(=O)c2ccccc2)oc2ccccc12,30%,.,-2%,-1%,.,-2%[59 µM]
CCOc1ccc(C(=O)Nc2cc(-c3nc4ccccc4[nH]3)ccc2Cl)cc1[N+](=O)[O-],0%,0%,79µM*,-11%,?,?
COc1cc(/C=C2/C(=O)NN(c3cccc(F)c3)C2=O)ccc1OC(=O)c1ccco1,-9%,2.1µM*,-25%,?,56µM*,28µM*
O=C1O/C(=C/Br)CCC1c1cccc2ccccc12 (stereo unspecified),.,.,.,.,.,27%[59 µM]
CCCOc1ccc(OCCNC2CCCC2)cc1,?,4%,89µM*,?,-13%,10µM*
COc1ccc(N2CCN(CC(=O)NC(=O)NC(C)(C)C)CC2)cc1,15%,5%,-6%,-13%,9%,79µM*
C/C=C/c1ccc(OCC(=O)N2CCc3cc(OC)c(OC)cc3C2)c(OC)c1,7%,-4%,-22%,?,3%,-25%
O=C(CSc1ccccn1)Nc1ccc(Cl)cn1,-5%,24µM*,-17%,27%,-19%,20%
O=c1c2ccccc2sn1-c1ccccc1,?,1.1µM*,4µM*,7.9µM*,0.5µM*,?
Cc1ccccc1-c1nc(CS(=O)(=O)CC(=O)NCCCc2ccccc2)c(C)o1,42%,.,-11%,0%,.,-24%[59 µM]
Cc1cc(N2CCN(c3ccccc3)CC2)nc2ccccc12,94%,2%,21%,11%,5%,33%
CN(Cc1ccccc1)C(=O)[C@H](Cc1ccc2ccccc2c1)NC(=O)[C@@H]1C[C@@H](O)CN1C(=O)c1cn(C)c2ccccc12,.,.,.,.,-7%,7%[59 µM]
CCC(CO)Oc1cc(NCc2ccccc2OC)c2ncn(C(C)C)c2c1 (stereo unspecified),8%,-19%,?,.,.,.
Nc1cc(N)nc(SCC(=O)c2ccc3c(c2)NC(=O)CO3)n1,6%,-14%,11%,-10%,-48%,35µM*
CCCCCCN1CCN(C2CN(Cc3cn(Cc4cccc(C(F)(F)F)c4)nn3)S(=O)(=O)C2)CC1 (stereo unspecified),.,1%,.,.,.,.
CCCCCCCCCCCCCCCCOC[C@H](COP(=O)([O-])OCC[N+](C)(C)C)OC(=O)NC,.,.,.,.,-5%,-18%[59 µM]
CCOC(=O)N1CCN(C(=O)CN(C)S(=O)(=O)c2ccc(OC)c(OC)c2)CC1,5%,12µM*,-20%[11.4 µM],4%,-3%,-27%
O=C(COC(=O)CCc1nc2ccccc2s1)NC(=O)NCc1ccco1,-9%,-16%,-33%,50µM*,-25%,-1%
CCn1c(C2CC(=O)N(c3cc(C)cc(C)c3)C2)nc2ccccc21 (stereo unspecified),18%,-3%,-14%,15%,6%,-35%
COc1cccc(C2/C(=C(/O)c3ccc(C)cc3)C(=O)C(=O)N2Cc2ccco2)c1 (stereo unspecified),27%,-2%,-6%,-37%,14%,-12%[59 µM]
CCNc1ccc(C(=O)OCC)cc1NC(=O)c1cccc(N(C)C)c1,-18%,-4%,?,?,10%,50µM*

# Compound activity (PubChem BioAssay)
